This note sets out measurements from PubChem BioAssay AID1490 (National Center for Advancing Translational Sciences (NCATS), 2009).

Values joined by “and” are separate entries in the source; they are usually repeats but may differ in a detail not shown here. Identical values can stand only once. Out of some 310,000 compounds screened, about 11,000 (3.5%) were called active. Not shown: some 4% with an inconclusive outcome. The full list was thinned out, with actives kept by preference. Values without a mark were called inactive. Calls follow the shape of the dose curve; as a rule, active = well fitted inhibition curve with a large enough effect; inconclusive = small, poorly fitted or top-dose-only effect, or another doubt; inactive = no such curve, though single readings can be large or run the other way.
Potency is read from the fitted curve at half-maximal effect.

The target of this test is 4'-phosphopantetheinyl transferase ffp (Bacillus subtilis) (UniProt Q9F4F7). As to the kind of experiment: qHTS Assay for Inhibitors of Bacillus subtilis Sfp phosphopantetheinyl transferase (PPTase).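 Also: the enzyme is Sfp with the accession as filed and its product quenches rhodamine fluorescence.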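 As to largest response in the series, negative = inhibition: 0% = enzyme reaction without inhibitor and -100% = no enzyme wells.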 The settings on record: Biochemical Sfp PPTase activity. Summed up: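 Sfp 15 nM + cpd, 15 min RT; start w/ rhodamine-CoA 5 uM, BHQ-2-YbbR 12.5 uM (final); 50 mM Hepes pH 7.6, 10 mM MgCl2, 0.01% NP-40, 0.01% BSA; read 525/598 nm at 0 and 30 min.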
With `CCC/C(C)=N\Nc1nc2c(c(=O)n(C)c(=O)n2C)n1C`, the Potency is 39.8 µM (active).
Take `N#C/C(=C/c1ccc(N2CCCCC2)o1)C(=O)NCCc1c[nH]c2ccccc12`: the largest response in the series, negative = inhibition is -16.2%.
For the molecule `Cc1cc(SCC(=O)c2ccccc2)nc(SCC(=O)c2ccccc2)n1`, the largest response in the series, negative = inhibition is 11.4%.
As to `CC(C)(C)c1cc(C(=O)NCc2cccnc2)ccn1`, the largest response in the series, negative = inhibition was -7%.
Consider `C=CCn1c(C)cc(C2=NNC(=NCC)SC2)c1C`, for which the Potency was 56.2 µM (active).
As for `CC(=O)N1CCN(c2ccc(NCc3ccc(C(C)C)cc3)cc2)CC1`, the Potency was 50.1 µM (active).
`O=C(CNC(=O)C(c1ccccc1)c1ccccc1)N/N=C\c1ccc2c(c1)OCO2`: the largest response in the series, negative = inhibition is -10.2%.
Take `Cc1cccc(C)c1OCC(=O)NC(Cc1c[nH]c2ccccc12)C(=O)O` (stereo not given): the largest response in the series, negative = inhibition was 12.2%.
With `Cc1cccc(OCC(=O)NCCNC(=O)c2cccnc2)c1`, the largest response in the series, negative = inhibition is 3.63%.
Same read-out and setting: in the case of `COc1ccc(CNC(=O)C(c2ccc(O)cc2)N(Cc2ccco2)C(=O)c2snc(C(N)=O)c2N)cc1` (stereo not given) it was 8.78%.
As to `Cc1ccccc1C(=O)N1CCN(c2ccc(NC(=O)c3cccs3)cc2)CC1`, the largest response in the series, negative = inhibition was 13.1%.
For `Cn1c(=O)n(Cc2ccco2)c(=N)c2c3c(sc21)CCCC3`, the largest response in the series, negative = inhibition is -9.41%.
As for `O=C(c1ccc(F)cc1)N1CCCC(C(=O)N2CCCCC2)C1` (stereo not given), the largest response in the series, negative = inhibition is 1.26%.
The same measure, in the same setting: in the case of `CCOc1ccc(N/C=C/C(=O)c2cc(OC)c(OC)c(OC)c2)cc1` it was -7.21%.
On to `C=C1CCN(C(CC(C)C)C(=O)N2CCOCC2)S(=O)(=O)c2ccccc21` (stereo not given), for which the largest response in the series, negative = inhibition is -9.91%.
As to `O=C(CCCn1c(SCC(=O)c2ccccc2)nc2ccccc2c1=O)NCC1CCCO1` (stereo not given), the largest response in the series, negative = inhibition is -21.1%.
`CCc1ccccc1NC(=O)[C@@H]1CCC(=O)N1C1OC(=O)c2c1ccc(OC)c2OC` (stereo not given in full): the largest response in the series, negative = inhibition was 9.06%.
Take `N#C/C(=C\c1ccc(O)c(O)c1)C(=O)NCc1ccccc1`: the largest response in the series, negative = inhibition is -22.3% and -19.4%.
As for `O=C(CN1C(=O)COc2ccc(Cl)cc21)N1CCOCC1`, the largest response in the series, negative = inhibition was 9.91%.
For the molecule `CCOCCCNc1nc(-c2ccccc2)nc2ccccc12`, the largest response in the series, negative = inhibition was 14.7%.
On to `CCCC[C@]12Cc3cc(OC)c(OC)cc3C(O1)C1=C(CC3(CCCCC3)OC1=O)O2`, for which the largest response in the series, negative = inhibition is -4.17%.
Turning to `O=C(COc1ccccc1Cl)N1CCCCCCC1`, the largest response in the series, negative = inhibition was 23.9%.
Regarding `C=CCNC(=S)N/N=C/c1ccc(C)s1`, the largest response in the series, negative = inhibition was 10%.
For the molecule `O=C(O)CC/C(=C\c1cc2c(cc1Br)OCO2)c1nc2ccccc2s1`, the Potency is 50.1 µM (active).
In the case of `O=C(NCCCO)c1cc2c([nH]c3ccccc32)c(-c2ccc(F)cc2)n1`, the largest response in the series, negative = inhibition was -19.4%.
Turning to `O=C(Cn1nc([N+](=O)[O-])nc1Br)NC1CCCCC1`, the largest response in the series, negative = inhibition was 16.4%.
As for `C=C(Cl)COC(=O)C1C2C=CC(C2)C1C(=O)O` (stereo not given), the largest response in the series, negative = inhibition is -7.02%.
As to `CCOC(=O)c1c(NC(=O)CCC(=O)NCc2ccco2)sc2c1CCCC2`, the largest response in the series, negative = inhibition was -8.63%.
For `O=C(O)C1C2C=CC(C2)C1C(=O)N1CCN(CCO)CC1` (stereo not given), the Potency is 20 µM (active).
In the case of `COc1ccc(Cl)cc1NS(=O)(=O)c1cccc(C(=O)NCC2CCCO2)c1` (stereo not given), the largest response in the series, negative = inhibition is 12.9%.
Take `COc1cccc(NC(=O)C/C(C)=N/NC(=O)C2CCCCC2)c1`: the largest response in the series, negative = inhibition is 9.15%.
Turning to `COC(=O)c1cc(S(=O)(=O)NCC2CCN(Cc3ccc(Cl)cc3)CC2)cn1C`, the largest response in the series, negative = inhibition was 11.4%.
For `COc1ccc2[nH]cc(CCNc3ncnc4ccc(-c5ccc(C(=O)N(C)C)cc5)cc34)c2c1`, the largest response in the series, negative = inhibition was -5.41%.
As to `CCn1cc(C(=O)NCCCN2CCCCCC2)c(=O)c2cc(S(=O)(=O)N3CCc4ccccc4C3)ccc21`, the Potency is 89.1 µM (active).
Consider `CCCN1CCC(=O)N(C(CSc2ccc(OC)cc2)Cc2ccccc2)CC1` (stereo not given), for which the largest response in the series, negative = inhibition is -7.33%.
`CC1(C)CC(=O)c2cnc3nc4ccccc4n3c2C1`: the Potency is 50.1 µM (active).
Take `COC(=O)[C@@]1(Cc2ccc(OC)cc2)[C@H]2c3cc(C(=O)N4CCCC4)n(Cc4ccc(OC(F)(F)F)cc4)c3C[C@H]2CN1C(=O)c1ccccc1`: the largest response in the series, negative = inhibition was 6.34%.
Same read-out and setting: in the case of `Brc1ccccc1/C=N/Nc1nc2ccccc2o1` it was -1.43%.
Consider `Cc1cccc(NC(=O)/C(=C\c2ccco2)NC(=O)c2ccccc2)c1`, for which the Potency is 50.1 µM (active).
For `O=C(CSc1ccc(-c2ccc(Br)cc2)nn1)NCC1CCCO1` (stereo not given), the largest response in the series, negative = inhibition is 6.34%.
Turning to `COc1ccccc1C(=O)N/C(=C/c1ccc2c(c1)OCO2)C(=O)Nc1cccc(C(=O)O)c1`, the largest response in the series, negative = inhibition was -9.69%.
In the case of `Cc1cccc(-c2cc(=O)c3cc(C)ccc3o2)c1`, the Potency was 3.55 µM (active).
On to `Cc1ccc(OCc2nc3ccccc3n2C)cc1`, for which the largest response in the series, negative = inhibition is 16.9%.
As for `O=C(Nc1ccc(S(=O)(=O)N2CCOCC2)cc1)c1ccc2ncsc2c1`, the Potency was 50.1 µM (active).
For `CCCCC(CC)CNCc1cccn1CCN1CCOCC1` (stereo not given), the largest response in the series, negative = inhibition is -12.1%.
With `COC(=O)c1ccc(OCC(=O)NC(C)(C)C)cc1`, the largest response in the series, negative = inhibition is -10.7%.
On to `COc1cccc(CNC(=O)C2CCCN(S(=O)(=O)N3CC(C)CC(C)C3)C2)c1` (stereo not given), for which the largest response in the series, negative = inhibition is 6.86%.
As to `NC(=O)c1c(NC(=O)CSc2nc(N)cc(=O)[nH]2)sc2c1CCCC2`, the largest response in the series, negative = inhibition is -28%.
Regarding `Oc1cc2c(cc1O)CN(C(=S)NCCc1ccc(Cl)cc1)CCC2`, the Potency was 56.2 µM (active) and 44.7 µM (active).
Turning to `CC1CCN(C(=S)c2ccc(-c3ccc(Cl)cc3Cl)o2)CC1`, the Potency is 50.1 µM (active).
As for `CCCn1cc(S(=O)(=O)c2ccc(C)cc2)c(=O)c2cc(OCC)ccc21`, the largest response in the series, negative = inhibition is 0.066%.
Consider `Cc1ccc(S(=O)(=O)NCC2CCC(C(=O)N3CCOCC3)CC2)cc1` (stereo not given), for which the largest response in the series, negative = inhibition is 10%.
Regarding `COc1ccc(-c2csc(Cc3nc(O)cs3)n2)cc1`, the largest response in the series, negative = inhibition was -23.9%.
Take `Cc1cc(=O)cc(C)[nH]1`: the largest response in the series, negative = inhibition was 15%.
Regarding `S=c1[nH]nc2c3c4c(sc3ncn12)CCCC4`, the Potency was 56.2 µM (active).
`C/C(=N/NC(=O)c1ccn(C)n1)c1ccncc1`: the largest response in the series, negative = inhibition is 5.8%.
Regarding `CC(=O)c1sc(N/N=C\c2ccc(C)cc2)nc1C`, the largest response in the series, negative = inhibition is -20.4%.
Take `Cc1cc2c(cc1S(=O)(=O)CCC(=O)NCc1ccccc1)OCC(=O)N2`: the largest response in the series, negative = inhibition is 18.5%.
On to `COC(=O)c1[nH]c2cccc(C)c2c1NC(=O)CN1CCCc2ccccc21`, for which the largest response in the series, negative = inhibition is -4.7%.
Still for that read-out and setting: in the case of `O=C(Nc1cn(-c2ccccc2)nc1-c1ccccc1)c1ccccc1` it was -4.06%.
